Active and inactive are the calls of the source. How the source made its calls: active means hit-call score of the fitted dose curve at least 0.9, where 1 is the maximum; inactive means score below 0.9.
assay: ATG_CRE_CIS: Attagene CIS-FACTORIAL HepG2 Assay for human cAMP Responsive Element (CRE) binding protein 3 (AID 2282926); details: HepG2 CRE cis-reporter, Attagene multiplexed mRNA; actives raise or lower the signal
Method in brief: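 Human liver HepG2, transient MRTU transfection, 24 h compound exposure. Total RNA → oligo(dT) RT → PCR → 6-FAM primer extension → HpaI cut → CE. Activity called both directions vs DMSO.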

outcome, inactive:
CO[Si](C)(OC)c1ccccc1, COc1ccc(OC)c(OC)c1, CN(C)CCOCCN(C)C, CCC/C=C/C=O, CC(=O)O[C@]1(C(C)=O)CC[C@H]2[C@@H]3C[C@H](C)C4=CC(=O)CC[C@]4(C)[C@H]3CC[C@@]21C, CCc1ccc(C=O)cc1, O=C(O)c1cn(-c2ccc(F)cc2)c2cc(N3CCNCC3)c(F)cc2c1=O, c1ccc2c(c1)c1cccc3ccc4cccc2c4c31, Cc1ccc(C=O)cc1, Cc1cccc(C)c1[N+](=O)[O-], COc1nc(C)nc(N)n1, CCCCCCCCCCCCOCCO, Clc1sc(Cl)c(Cl)c1Cl, NC(N)=NC(=O)c1nc(Cl)c(N)nc1N, O=c1[nH]c(=O)n([C@H]2CCCO2)cc1F, CCC(O)CO (configuration not stated), CO[Si](CCCn1c(=O)n(CCC[Si](OC)(OC)OC)c(=O)n(CCC[Si](OC)(OC)OC)c1=O)(OC)OC, Nc1cc(N)cc(C(=O)O)c1, CCCC(=O)OCCC(C)CCC=C(C)C (configuration not stated), O=C(O)c1cccc(C(F)(F)F)c1, CC[Si](OC(C)=O)(OC(C)=O)OC(C)=O, O=S(=O)(O)NC1CCCCC1, CCCCCCCCC=O, CCCCOCCOCCSC#N, CCCCCCCCCCCCSC, CN1[C@@H]2CC(OC(=O)[C@H](CO)c3ccccc3)C[C@H]1[C@@H]1O[C@@H]12 (some centres not stated), O=C(O)C[C@H](O)C[C@H](O)/C=C/c1c(C2CC2)nc2ccccc2c1-c1ccc(F)cc1

Reference: PubChem BioAssay (EPA / NIEHS)
